Measured values published in PubChem BioAssay (NCATS).
Inconclusive results are not listed. Calls of active or inactive are those of the source. Unless noted, calls follow the shape of the dose curve; as a rule, active = well fitted curve in the direction sought with a large enough effect; inconclusive = small, poorly fitted or top-dose-only effect, or another doubt; inactive = no such curve, though single readings can be large; an effect the other way counts as inactive or inconclusive.

Columns and labels:
[1] = Cell Viability - BJ (AID 421; calls by dose curve;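 also: potency is read from the fitted curve at half-maximal effect; cells exposed to compound for 40 hours at 37 °C before readout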); conditions: BJ fibroblast viability, qHTS
Outline: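 Normal human BJ foreskin fibroblasts, 1500/well in complete medium, treated 40 hr at 37 °C. Cellular ATP by CellTiter-Glo luminescence; normalized to DMSO and 100 uM tamoxifen, AC50 from Hill fit.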

[2] = Cell Viability - HepG2 (AID 433; calls by dose curve;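 also: potency is read from the fitted curve at half-maximal effect; cells exposed to compound for 40 hours; potency for ATP loss meaning cytotoxicity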); conditions: qHTS
Outline: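 ATP luminescence (CellTiter-Glo) after 40 h compound exposure, 37 °C, HepG2, 1500 cells/well, complete medium. Normalized: DMSO = basal, 100 uM tamoxifen = 100% inhibition. AC50 via standard Hill equation.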

[3] = Cellular Toxicity (caspase-3) MRC-5 (AID 659); conditions: MRC-5 cells, luminescence, normalized: DMSO 0%, 10 µM staurosporine 100%; series mostly up to 91.7 µM
Outline: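 Luminescent Caspase-Glo 3/7 read-out (1 h, room temperature) after a 16 h, 37 °C compound exposure of MRC-5 lung fibroblasts at 1500 cells/well. Concentration-response AC50 from Hill equation; 0% DMSO, 100% 10 uM staurosporine.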

[4] = Cellular Toxicity (caspase-3) N2a (AID 665); conditions: N2a cells, luminescence, normalized: DMSO 0%, 10 µM staurosporine 100%; series mostly up to 92.2 µM;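 also: compound exposure lasted 16 h at 37 °C before readout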
Outline: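 Caspase-3/7 activation, measured as increased luminescence from aminoluciferin release, is quantified in mouse N2a cells exposed to compounds for 16 h. Values are normalized to DMSO and 10 uM staurosporine, with AC50 derived by Hill modelling.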

[5] = Cellular Toxicity (caspase-3) Renal Proximal Tubule (AID 667); conditions: renal proximal tubule cells; series mostly up to 91.7 µM;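 also: cells exposed to compound for 16 hours at 37 °C before detection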
Outline: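 Luminescent caspase 3/7 signal from peptide-aminoluciferin cleavage measures apoptosis in freshly isolated rat kidney proximal tubule cells after 16 h compound exposure. Concentration-response data are normalized to DMSO and 10 uM staurosporine, and AC50 values come from Hill equation fits.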

[6] = Cell Viability - LYMP2-001 (AID 921); conditions: LYMP2-001 lymphoblastoid cell viability; series mostly up to 92.2 µM; also: nearly all actives have a fitted effect of over 70% in size; also: potency is read from the fitted curve at half-maximal effect
Outline: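 CellTiter-Glo luminescence (intracellular ATP) after 24 hr compound exposure at 37 C, 2500 lymphoblastoid cells/well in complete medium. AC50 fitted with standard Hill equation; tetraoctylammonium bromide positive control.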

[7] = MultiTox-Fluor Cytotoxicity Assay - LYMP1-002 - Live Cells (AID 955); conditions: LYMP1-002 lymphoblastoid live-cell protease fluorescence viability; series mostly up to 46.1 µM; also: % is scaled to controls: 0 for no effect and ±100 for the full control effect
Outline: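 Cells were seeded at 2500 per well and incubated 5 hr. Compounds were then added for 16 hr at 37 C, followed by MultiTox-Fluor reagent for 60 min at room temperature and fluorescence reading of viable-cell protease signal.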

[8] = MultiTox-Fluor Cytotoxicity Assay - LYMP1-003 - Live Cells (AID 962); conditions: LYMP1-003 lymphoblastoid cells, MultiTox-Fluor live-cell protease fluorescence; series mostly up to 92.2 µM;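 also: cells exposed to compound for 16 hours at 37 °C; 0% = DMSO only and full loss = 92 µM tetraoctylammonium bromide; cytotoxic hits lower the live-cell protease signal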
Outline: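 Acute cytotoxicity is scored as a drop in live-cell protease activity in human lymphoblastoid LYMP1-003 cells after 16 hr compound exposure at 37 C. AC50 values come from Hill-equation modelling of concentration-response data.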

[9] = Cell Viability - LYMP1-003 - Assay at 24 hr (AID 963); conditions: LYMP1-003 lymphoblastoid cell viability; series mostly up to 92.2 µM;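 also: plate controls were DMSO only for no effect and tetraoctylammonium bromide positive control for full effect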
Outline: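 Cytotoxicity is scored as a concentration-dependent fall in ATP-linked luciferase signal in human lymphoblastoid LYMP1-003 cells treated 24 hr at 37 C in complete culture medium.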

[10] = Cell Viability - LYMP1-003 - Assay at 40 hr (AID 964); conditions: LYMP1-003 lymphoblastoid viability; series mostly up to 92.2 µM; also: nearly all actives have a fitted effect of over 60% in size; also: potency is read from the fitted curve at half-maximal effect
Outline: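 Luminescent ATP signal (CellTiter-Glo) served as the viability read-out after 40 hr compound treatment of human lymphoblastoid LYMP1-003 cells at 37 C. Decreases in ATP were fitted with the Hill equation to give AC50.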

[11] = Cell Viability - LYMP2-017 (AID 972); conditions: LYMP2-017 lymphoblastoid cell viability; series mostly up to 92.2 µM; also: nearly all actives have a fitted effect of over 55% in size; also: potency is read from the fitted curve at half-maximal effect
Outline: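 Cytotoxicity is scored as a concentration-dependent drop in cellular ATP in a human lymphoblastoid line after 24 hr treatment at 37 C. Values are AC50s from Hill-equation modelling.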

[12] = Cell Viability - LYMP2-021 (AID 974); conditions: LYMP2-021 lymphoblastoid cells viability; series mostly up to 92.2 µM;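 also: compound exposure lasts 24 hours at 37 °C; nearly all actives have a fitted effect of over 55% in size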; also: potency is read from the fitted curve at half-maximal effect
Outline: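 Loss of cellular ATP, measured with a luciferase-based CellTiter-Glo readout, serves as the toxicity signal in human lymphoblastoid cells treated for 24 hours at 37 C. Potency is reported as AC50 from a standard Hill model.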

[13] = Cell Viability - LYMP2-025 (AID 976); conditions: LYMP2-025 lymphoblastoid cell viability; series mostly up to 92.2 µM;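 also: plate controls were DMSO only for no effect and tetraoctylammonium bromide control for full effect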
Outline: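 Acute cytotoxicity is scored as a concentration-dependent fall in intracellular ATP, measured by luciferase luminescence, in human lymphoblastoid LYMP2-025 cells exposed to compound for 24 hours at 37 C. AC50 values come from standard Hill fits.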

[14] = Cell Viability - LYMP2-006 (AID 978); conditions: LYMP2-006 lymphoblastoid cell viability, qHTS; series mostly up to 92.2 µM; also: nearly all actives have a fitted effect of over 60% in size; also: potency is read from the fitted curve at half-maximal effect
Outline: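 qHTS, 1536-well; 2500 cells/well, 5 hr 37 C; cpd 24 hr 37 C; CellTiter-Glo 30 min RT; luminescence. Tetraoctylammonium bromide pos. ctrl. AC50 via Hill eqn.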

[15] = Cell Viability - LYMP2-007 (AID 979); conditions: LYMP2-007 lymphoblastoid cell viability; series mostly up to 92.2 µM;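 also: cells exposed to compound for 24 h before reading; nearly all actives have a fitted effect of over 60% in size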; also: potency is read from the fitted curve at half-maximal effect
Outline: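 Cells are seeded at 2500 per well and rested 5 hr. Compounds are then added over a concentration series for 24 hr at 37 C. CellTiter-Glo is added for 30 min at room temperature before luminescence reading.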

[16] = Cell Viability - LYMP2-014 (AID 983); conditions: LYMP2-014 lymphoblastoid cells, viability qHTS; series mostly up to 92.2 µM;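 also: plate controls were DMSO only for no effect and 92 µM tetraoctylammonium bromide for full effect; nearly all actives have a fitted effect of over 50% in size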
Outline: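 Cells are plated at 2500/well and left 5 hr at 37 C. Compounds are added across a concentration range and incubated 24 hr at 37 C in complete medium. CellTiter-Glo is added, and luminescence is read after 30 min at room temperature.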

[17] = Cell Viability - LYMP2-016 (AID 984); conditions: LYMP2-016 lymphoblastoid cell viability, qHTS; series mostly up to 92.2 µM; also: nearly all actives have a fitted effect of over 55% in size; also: potency is read from the fitted curve at half-maximal effect
Outline: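 qHTS, 1536-well: 2500 LYMP2-016 cells/well, 5 hr 37 C, compound added, 24 hr 37 C, CellTiter-Glo 30 min RT, luminescence. Tetraoctylammonium bromide positive control. AC50 via Hill fit.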

[18] = qHTS Assay for Identification of Small Molecule Inducers of Hypoxia Response (AID 2120; active = well fitted curve in the direction sought with a large enough effect in the signal ratio, with a control signal flat, not every such curve was filed as active; the % refers to the signal ratio; also: 0% is about no effect); conditions: hypoxia response reporter cells, beta-lactamase ratio readout; series mostly up to 104 µM
Outline: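 Cell-based qHTS for reporter induction: hypoxia response element controlled beta-lactamase in ME-180 cells. Compounds incubated 17 h at 37 degrees C; activity from blue/green (460/530 nm) ratio, inducers ranked by AC50.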

[19] = qHTS assay for small molecule agonists of the antioxidant response element (ARE) signaling pathway measured by Nrf2-dependant transcriptional activity - cell viability counter screen (AID 720653; active = well fitted curve in the direction sought with a large enough effect in the repeat runs; an effect the other way counts as inactive or inconclusive; also: % is scaled to controls: 0 for no effect and ±100 for the full control effect); conditions: ARE-bla HepG2 viability, CellTiter-Glo ATP luminescence, 16 h; hits give low values
Outline: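 Cytotoxicity counter screen: intracellular ATP quantified by CellTiter-Glo luminescence in the same ARE-bla HepG2 plates, after 16 h compound exposure and a 2 h beta-lactamase substrate step.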

[20] = qHTS assay for cell viability of HEK293 cells (AID 743288); conditions: ATP luminescence (CellTiter-Glo), 18 h, hits give low values; also: % is scaled to controls: 0 for no effect and ±100 for the full control effect; nearly all actives have a fitted effect of over 50% in size
Outline: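 ATP luminescence (CellTiter-Glo) reports metabolically competent cell number after parental HEK293 cells, 2,000/well, were treated with DMSO-dissolved compounds for 18 h at 37 C; reagent incubation 30 min, room temperature.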

O=C(O)C(Br)Br
inactive: Potency [1] > 92 µM | Potency [2] > 92 µM | outcome [3] | outcome [4] | outcome [5] | Potency [6] | outcome [7] | outcome [8] | outcome [9] | Potency [10] | Potency [11] | Potency [12] | Potency [13] | Potency [14] | Potency [15] | Potency [16] | Potency [17] | Potency [18] | max response [19] -17.6% | max response [20] -1.04%

C=CC(=O)OCC(C)C
inactive: Potency [1] > 92 µM | Potency [2] > 92 µM | outcome [3] | outcome [4] | outcome [5] | Potency [6] | outcome [7] | outcome [8] | outcome [9] | Potency [10] | Potency [11] | Potency [12] | Potency [13] | Potency [14] | Potency [15] | Potency [16] | Potency [17] | Potency [18] | max response [19] -10.1% | max response [20] 2.29%

C=CC(=O)OCCO
inactive: Potency [1] > 92 µM | Potency [2] > 92 µM | outcome [3] | outcome [4] | outcome [5] | outcome [7] | outcome [8] | outcome [9] | Potency [13] | Potency [17] | Potency [18] | max response [19] -2.67% | max response [20] -1.05%

O=[N+]([O-])c1cc(Cl)c(Cl)c(Cl)c1
inactive: Potency [1] > 92 µM | Potency [2] > 92 µM | outcome [3] | outcome [4] | outcome [5] | Potency [6] | outcome [7] | outcome [8] | outcome [9] | Potency [10] | Potency [11] | Potency [12] | Potency [13] | Potency [14] | Potency [15] | Potency [16] | Potency [17] | Potency [18] | max response [19] -3.56% | max response [20] -14.7%

CCCCC(CC)COC(=O)c1ccc(C(=O)OCC(CC)CCCC)c(C(=O)OCC(CC)CCCC)c1 (centres undefined)
inactive: Potency [1] > 92 µM | Potency [2] > 92 µM | outcome [3] | outcome [4] | outcome [5] | Potency [6] | outcome [7] | outcome [8] | outcome [9] | Potency [10] | Potency [11] | Potency [12] | Potency [13] | Potency [14] | Potency [15] | Potency [16] | Potency [17] | Potency [18] | max response [19] -7.7% | max response [20] -4.51%

CCCCOCC1CO1 (centres undefined)
inactive: Potency [1] > 92 µM | Potency [2] > 92 µM | outcome [3] | outcome [4] | outcome [5] | Potency [6] | outcome [7] | outcome [8] | outcome [9] | Potency [10] | Potency [11] | Potency [12] | Potency [13] | Potency [14] | Potency [15] | Potency [16] | Potency [17] | Potency [18] | max response [19] -2.9% | max response [20] -19.5%

O=C(O)C(Br)CBr (centres undefined)
inactive: Potency [1] > 92 µM | Potency [2] > 92 µM | outcome [3] | outcome [4] | outcome [5] | Potency [6] | outcome [7] | outcome [8] | outcome [9] | Potency [10] | Potency [11] | Potency [12] | Potency [13] | Potency [14] | Potency [16] | Potency [17] | Potency [18] | max response [19] 0.981% | max response [20] -8.07%

CN(C)c1ccc(N)cc1
active: Potency [1] 28.3 µM | Potency [6] 50.1 µM | Potency [10] 39.8 µM | Potency [11] 50.1 µM | Potency [12] 63.1 µM | Potency [14] 50.1 µM | Potency [15] 50.1 µM | Potency [17] 79.4 µM
inactive: Potency [2] > 92 µM | outcome [3] | outcome [4] | outcome [5] | Potency [18] | max response [19] -16.3%

CCN(N=O)C(N)=O
inactive: Potency [1] > 92 µM | Potency [2] > 92 µM | outcome [3] | outcome [4] | outcome [5] | Potency [6] | outcome [7] | outcome [8] | outcome [9] | Potency [10] | Potency [11] | Potency [12] | Potency [13] | Potency [14] | Potency [15] | Potency [16] | Potency [17] | Potency [18] | max response [19] 1.02% | max response [20] 9%

N#CCc1ccccc1
inactive: Potency [1] > 92 µM | Potency [2] > 92 µM | outcome [3] | outcome [4] | outcome [5] | Potency [6] | outcome [7] | outcome [8] | outcome [9] | Potency [10] | Potency [11] | Potency [12] | Potency [13] | Potency [14] | Potency [15] | Potency [16] | Potency [17] | Potency [18] | max response [19] -1.59% | max response [20] -1.92%

O=[N+]([O-])c1ccccc1CCl
inactive: Potency [1] > 92 µM | Potency [2] > 92 µM | outcome [3] | outcome [4] | outcome [5] | outcome [7] | outcome [8] | outcome [9] | Potency [10] | Potency [13] | Potency [16] | Potency [17] | Potency [18] | max response [19] -9.56% | max response [20] 2.01%

ClCCCCl
inactive: Potency [1] > 92 µM | Potency [2] > 92 µM | outcome [3] | outcome [4] | outcome [5] | Potency [6] | outcome [7] | outcome [8] | outcome [9] | Potency [10] | Potency [11] | Potency [12] | Potency [13] | Potency [14] | Potency [15] | Potency [16] | Potency [17] | Potency [18] | max response [19] 1.55% | max response [20] 2.44%

C=C(Cl)CSC(=S)N(CC)CC
inactive: Potency [1] > 92 µM | Potency [2] > 92 µM | outcome [3] | outcome [4] | outcome [5] | Potency [6] | outcome [7] | outcome [8] | outcome [9] | Potency [10] | Potency [12] | Potency [13] | Potency [14] | Potency [15] | Potency [17] | Potency [18] | max response [19] -13% | max response [20] 5.22%
